Source: PubChem BioAssay AID1159580 (chemical genetic matrix, 2015)
Values joined by “and” are separate entries in the source; they are usually repeats but may differ in a detail not shown here. Equal values may be shown once. In all, about 5,500 compounds went through this assay and about 2,000 (36%) were called active. About 18% were inconclusive and are not listed. Cut-off read from the data, not from the text of the source: active = normalized growth mostly below about 0.91 (no sharp cut-off); inconclusive = no clear call, values can overlap the other calls; inactive = mostly above about 0.92. The list shows a part of the results.

Assay: chemical genetic growth profiling, strain panel (AID 1159580);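 note: tested at 20 µM; growth read once vehicle control cultures reached saturation at 30 °C; 1 = growth at the plate median or of vehicle wells; lower values mean less growth of the strain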
Settings: S. cerevisiae deletion strains, growth OD

Measured: normalized growth

CNCCCN1c2ccccc2CCc2ccccc21
inactive: locus YAL013W, strain DEP1, hits give low values 0.993 | locus YAL021C, strain ccr4, hits give low values 1 | locus YAL026C, strain drs2, hits give low values 0.985 | locus YAL030W, strain snc1, hits give low values 1.03 | locus YAL040C, strain CLN3, hits give low values 1 | locus YBL061C, strain skt5, hits give low values 1.02 | locus YBR009C, strain hhf1, hits give low values 0.972 | locus YBR021W, strain FUR4, hits give low values 1 | locus YBR023C, strain chs3, hits give low values 1.02 | locus YBR171W, strain sec66, hits give low values 1.03 | locus YBR229C, strain ROT2, hits give low values 1.01 | locus YBR231C, strain swc5, hits give low values 1.02 | locus YBR279W, strain paf1, hits give low values 0.996 | locus YCL011C, strain gbp2, hits give low values 0.994 | locus YCL016C, strain dcc1, hits give low values 0.988 | locus YCL029C, strain bik1, hits give low values 1 | locus YCL061C, strain MRC1 (second series), hits give low values 0.994 | locus YCL061C, strain MRC1, hits give low values 1.04 | locus YCL069W, strain vba3, hits give low values 1.02 | locus YCR088W, strain abp1, hits give low values 1.02 | locus YDL005C, strain med2, hits give low values 1.03 | locus YDL035C, strain GPR1, hits give low values 1.02 | locus YDL040C, strain nat1, hits give low values 1.02 | locus YDL074C, strain BRE1, hits give low values 1 | locus YDL101C, strain DUN1, hits give low values 1 | locus YDL134C, strain PPH21, hits give low values 1.02 | locus YDL185W, strain tfp1, hits give low values 1 | locus YDL192W, strain arf1, hits give low values 0.997 | locus YDR001C, strain nth1, hits give low values 1.02 | locus YDR069C, strain doa4, hits give low values 1.05 | locus YDR101C, strain arx1, hits give low values 1.01 | locus YDR137W, strain rgp1, hits give low values 1.1 | locus YDR150W, strain NUM1, hits give low values 1.01 | locus YDR159W, strain sac3, hits give low values 0.987 | locus YDR162C, strain NBP2, hits give low values 1.02 | locus YDR195W, strain ref2 1.07 | locus YDR297W, strain sur2, hits give low values 1.03 | locus YDR318W, strain mcm21, hits give low values 0.993 | locus YDR334W, strain swr1, hits give low values 1.01 | locus YDR335W, strain msn5, hits give low values 1.02 | locus YDR363W, strain ESC2, hits give low values 0.997 | locus YDR388W, hits give low values 0.992 | locus YDR392W, strain spt3, hits give low values 0.91 | locus YDR502C, strain sam2, hits give low values 1.01 | locus YEL003W, strain gim4, hits give low values 1.02 | locus YEL037C, strain rad23, hits give low values 1.01 | locus YEL061C, strain CIN8 (second series), hits give low values 1.01 | locus YEL061C, strain CIN8, hits give low values 1.01 | locus YER002W, strain NOP16, hits give low values 0.983 | locus YER015W, strain faa2, hits give low values 1.01 | locus YER016W, strain bim1, hits give low values 0.991 | locus YER110C, hits give low values 0.999 | locus YER111C, strain swi4, hits give low values 1.01 | locus YER155C, strain BEM2 (second series), hits give low values 1.05 | locus YER155C, strain BEM2, hits give low values 1.01 | locus YER167W, strain BCK2, hits give low values 1.01 | locus YFR010W, strain ubp6, hits give low values 1.01 | locus YGL078C, strain dbp3, hits give low values 0.994 | locus YGL086W, strain mad1, hits give low values 0.991 | locus YGL167C, strain pmr1, hits give low values 1.02 | locus YGL173C, strain kem1, hits give low values 1.02 | locus YGL227W, strain vid30, hits give low values 1.01 | locus YGL240W, strain doc1, hits give low values 1.06 | locus YGL248W, strain PDE1, hits give low values 0.992 | locus YGL253W, strain hxk2, hits give low values 0.996 | locus YGR135W, strain pre9, hits give low values 0.986 | locus YGR252W, strain gcn5, hits give low values 0.94 | locus YHR013C, strain ard1, hits give low values 0.984 | locus YHR027C, strain rpn1, hits give low values 0.999 | locus YHR030C, strain SLT2, hits give low values 1.01 and 1.02 | locus YHR079C, strain IRE1 (second series), hits give low values 1 | locus YHR079C, strain IRE1, hits give low values 1.01 | locus YHR094C, strain hxt1, hits give low values 0.995 | locus YHR129C, strain ARP1, hits give low values 1.01 | locus YHR142W, strain chs7, hits give low values 0.993 | locus YHR200W, strain rpn10, hits give low values 1.01 | locus YIL066C, strain RNR3, hits give low values 1.01 | locus YIL073C, strain SPO22, hits give low values 0.964 | locus YIL125W, strain kgd1, hits give low values 1 | locus YIR030C, strain dcg1, hits give low values 0.999 | locus YJL092W, strain hpr5, hits give low values 1.01 | locus YJL095W, strain BCK1 (second series), hits give low values 1.01 | locus YJL095W, strain BCK1, hits give low values 0.979 and 1.02 | locus YJL115W, strain asf1, hits give low values 0.999 | locus YJL129C, strain trk1, hits give low values 1.04 | locus YJL134W, strain LCB3, hits give low values 1 | locus YJL154C, strain vps35, hits give low values 1.01 | locus YJL164C, strain tpk1, hits give low values 0.984 | locus YJL166W, strain qcr8, hits give low values 1.06 | locus YJL168C, strain set2, hits give low values 1 | locus YJL187C, strain SWE1 (second series), hits give low values 0.998 | locus YJR043C, strain POL32, hits give low values 1.01 | locus YJR066W, strain TOR1, hits give low values 0.98 | locus YJR075W, strain HOC1, hits give low values 0.968
